This is one part of the list. Values without a mark were called inactive. Calls of active or inactive are those of the source.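 Rule for the calls: active = mean inhibition above the hit cutoff derived in the earlier primary screen (cut at about 25% in these data); inactive = the rest.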

A short description of this assay: reduced survival of JAK2V617F-driven Ba/F3 cells – cell-based, Ba/F3 EpoR-JAK2V617F, luminescence, triplicate, JAK2V617F inhibitor project, confirmation (AID 1521).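 Note: 0% = DMSO-treated cells and 100% = JAK inhibitor I control wells; higher means lower luminescence from reduced cell ATP and viability.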 The settings on record: Ba/F3 EpoR-JAK2V617F viability, CellTiter-Glo luminescence; at 5.6 µM; hits give high values. For orientation: Cellular ATP, detected with luciferase, serves as a proxy for viable cell number.
Regarding `CCCc1nc2ccccc2c(=O)n1/N=C/c1ccc(O)c(O)c1`, the inhibition (usually the change of the read-out against control, counted positive when it falls) is 67.2% (active).

Consider `N#C/C=C\Oc1ccc(Cl)cc1N`, for which the inhibition is 39.2% (active).

`CN(Cc1ccc2nsnc2c1)Cc1nc(Cc2cccc(F)c2)no1`: the inhibition was 7.27%.

Take `Cc1ccc(NC(=S)N(CCCN2CCC(C)CC2)Cc2ccco2)cc1`: the inhibition was 52.5% (active).

For the molecule `Cc1ccc(C2=NN(C)c3nc4ccccc4n3C2)cc1`, the inhibition is -7.33%.

Regarding `CSCC(=O)N1CCCC(C(=O)c2cc(F)ccc2F)C1` (stereo not drawn), the inhibition was -9.05%.

Regarding `O=C(CCl)N(Cc1cccc([N+](=O)[O-])c1)c1cccc(Cl)c1`, the inhibition is 99.7% (active).

For `Cn1c(CCN2CCCCCC2)nc2cc(NC(=O)Nc3ccccc3)ccc21`, the inhibition was -1.25%.

Regarding `O=c1oc2ccccc2cc1-c1cn(-c2ccccc2)c(=S)[nH]1`, the inhibition was 92.7% (active).

As for `CCCn1c(NC(=O)C23CC4CC(CC(O)(C4)C2)C3)nc2ccccc21`, the inhibition is -6.61%.

On to `CCn1c(/C=C/c2ccc([N+](=O)[O-])o2)nc2ccccc2c1=O`, for which the inhibition was 99.1% (active).

For the molecule `COc1cc(OC)cc(C(=O)N[C@H](C(=O)Nc2nc3ccccc3[nH]2)C(C)C)c1`, the inhibition is 99.1% (active).

As to `COc1cc(OC)c(C(=O)NC2CCCCCC2)cc1OC`, the inhibition was 18.7%.

With `Cc1ccc(S(=O)(=O)C2(S(=O)(=O)c3ccc(C)cc3)CCCC2)cc1`, the inhibition is 62.1% (active).

Turning to `COc1ccccc1N1CCN(Cc2ccc(OC)c3ccccc23)CC1`, the inhibition was 31.5% (active).

Regarding `c1ccc2c(c1)CSc1sccc1C2=C1CCNCC1`, the inhibition was 57.9% (active).

With `CCC1CCCCN1CCCNC(=O)c1cc2c(Cl)nc3ccccc3c2s1` (stereo not drawn), the inhibition was 12.1%.

As for `Cc1cccc(NC(=O)c2ccc([N+](=O)[O-])o2)c1`, the inhibition was 84.7% (active).

On to `COc1ccc(Cc2nnc(N/N=C/c3ccccc3O)[nH]c2=O)cc1OC`, for which the inhibition is 98.9% (active).

For `O=C(CCl)Nc1ccc(Sc2ccc(NC(=O)CCl)cc2)cc1`, the inhibition is 99.7% (active).

Take `COc1ccc(-c2csc(Nc3ccc(O)cc3)n2)cc1`: the inhibition was 97.2% (active).

On to `COc1ccc(OC)c(Nc2nc(-c3ccc(O)c(O)c3)cs2)c1`, for which the inhibition was 99% (active).

With `Oc1ccc(/C=N/Nc2ccc(C(F)(F)F)cn2)cc1O`, the inhibition was 99.2% (active).

Values taken from PubChem BioAssay AID1521 (The Scripps Research Institute Molecular Screening Center, 2009).
